CYP2C9 inhib: blocks human cytochrome P450 2C9. CYP2C9 Supersomes, luciferin-H conversion, luminescence. inhibition, % at 5 µM. actives 20% (n = 96,000). AID 777;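 active = blocking of liver enzyme CYP2C9 beyond about 50% at 5 µM, limit read from the data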
CYP2C19 activ: increases human CYP2C19 enzyme activity; recombinant CYP2C19, luciferin-H EGE luminescence; stronger effect = higher value; 0 = fully inhibited enzyme, 1 = untreated enzyme; activation factor at 5 µM; AID 1025; 96,000 tested, under 10 active;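 active = activation factor of at least 2 at 5 µM in the primary screen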;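 note: 0 = wells with 2.5 mM tranylcypromine and 1 = vehicle-only wells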
Target sequence (P33261 whole entry, looked up): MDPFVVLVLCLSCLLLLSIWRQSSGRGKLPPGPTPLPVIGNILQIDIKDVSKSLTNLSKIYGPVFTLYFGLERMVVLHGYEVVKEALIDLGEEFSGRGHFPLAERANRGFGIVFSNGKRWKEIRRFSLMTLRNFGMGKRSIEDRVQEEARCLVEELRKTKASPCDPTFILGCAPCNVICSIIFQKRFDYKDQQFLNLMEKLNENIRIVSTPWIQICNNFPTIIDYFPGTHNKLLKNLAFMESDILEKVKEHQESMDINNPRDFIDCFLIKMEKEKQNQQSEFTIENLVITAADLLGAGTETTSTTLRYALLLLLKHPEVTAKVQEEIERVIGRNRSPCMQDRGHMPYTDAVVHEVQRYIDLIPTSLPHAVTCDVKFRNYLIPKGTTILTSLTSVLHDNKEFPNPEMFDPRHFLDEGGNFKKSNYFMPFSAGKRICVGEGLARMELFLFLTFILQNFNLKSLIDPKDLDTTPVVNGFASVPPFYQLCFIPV
CYP2C19 inh: inhibitors of human CYP2C19; CYP2C19 Supersomes, luciferin-H EGE luminescence, 30 min; inhibition, % at 5 µM; actives 21% (n = 96,000); AID 778;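 active = CYP2C19 inhibition above a set limit at 5 µM in the primary screen, cut at about 50% in these data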;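 note: plate controls were negative control wells for no effect and 2.5 mM tranylcypromine positive control for full effect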
CYP2C9 activ: activators of human CYP2C9. actives 1.4% (n = 96,000). recombinant CYP2C9, luciferin-H conversion, luminescence; stronger effect = higher value; factor 1 = untreated enzyme, 0 = blocked. AID 1024. activation factor at 5 µM;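 active = activation factor of 2 or more for CYP2C9 at a 5 µM dose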;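 note: 0 = sulfaphenazole-blocked wells and 1 = vehicle-only wells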
* hit, by the source's call. Sampled rows, rich in hits. Any-hit rate of the full collection: about 31%.

SMILES | CYP2C9 inhib | CYP2C19 activ | CYP2C19 inh | CYP2C9 activ
CCOc1cccc(N2C(=O)CC(N3CCN(c4ccc(S(=O)(=O)CC)cc4)CC3)C2=O)c1 (configuration not stated) | 32.5 | 0.9 | 6.4 | 0.7
COc1cccc(CNC(=O)Nc2cccs2)c1 | 53.9* | 0.1 | 86.0* | 0.5
O=C1CCSc2ccc(Cl)cc2N1Cc1ccccc1 | 22.6 | 0.3 | 66.4* | 0.8
Cc1cc(C)n(S(=O)(=O)c2cccc(Cl)c2Cl)n1 | 25.5 | 0.5 | 54.1* | 0.7
O=C(CSc1ccc(-c2nc3ccccc3[nH]2)cn1)Nc1ccc2c(c1)OCCO2 | 37.2 | 0.9 | 7.2 | 0.6
CCN(CC)C(=O)c1cc2sc3ccccc3c2s1 | -135.6 | 0.7 | 27.1 | 2.4*
CCOC(=O)c1c(-c2ccc(C)cc2)csc1NC(=S)NC(=O)c1ccccc1 | 93.1* | 0.9 | 6.0 | 0.1
O=C(CSc1ncn(-c2ccccc2)n1)Nc1nc2c(s1)CCCC2 | 64.0* | 0.6 | 44.2 | 0.4
NC(=O)C1CCN(C2=C(Cl)C(=O)c3ccccc3C2=O)CC1 | 12.3 | 0.8 | 16.7 | 0.9
CC1(C)Cc2c(c(-c3ccccc3)nc3[nH][nH]c(=O)c23)CO1 | 3.0 | 0.4 | 56.9* | 1
NC(=O)c1ccccc1NS(=O)(=O)c1cccs1 | -89.8 | 0.9 | 13.5 | 1.9
CC(C)C(C)(C#N)NC(=O)CSc1nnc(-c2ccccc2)o1 (configuration not stated) | 9.4 | 0.3 | 67.8* | 0.9
CC1(C)NC(=O)N(CCCCOc2ccc(Cl)cc2)C1=O | 44.5 | 0.1 | 86.2* | 0.6
CCn1c(SCC(=O)N2CCCCC2C)nc2ccsc2c1=O (configuration not stated) | 28.5 | 0.9 | 11.5 | 0.7
O=C(Nc1sc2c(c1C(=O)NC1CCCCC1)CCC2)c1ccco1 | 49.3 | 1 | 3.4 | 0.5
O=C(NCC1CCCO1)C1CCC(=O)N1Cc1ccccc1Cl (configuration not stated) | -6.1 | 1.1 | -5.3 | 1.1
CCC(Sc1nnnn1C)C(=O)Nc1ccc(C(C)=O)cc1 (configuration not stated) | 20.8 | 0.7 | 28.7 | 0.8
CCOC(=O)c1c(-c2ccccc2)oc2ccc(OC)cc12 | 65.0* | 0.5 | 51.5* | 0.3
CCn1c(=O)n(CC)c2cc(S(=O)(=O)NCCOc3ccccc3)c(C)cc21 | 72.0* | 0.5 | 51.3* | 0.3
COc1ccc(S(=O)(=O)N2CCN(CC(=O)Nc3cccc(F)c3)CC2)cc1 | -37.3 | 0.5 | 53.5* | 1.4
Cc1sc2ncnc(OCC(=O)N3CCN(S(=O)(=O)c4ccc(Cl)cc4)CC3)c2c1C | 83.0* | 0.3 | 74.7* | 0.2
Cc1ccccc1OC1C(=O)N(Cc2ccc3c(c2)OCO3)C1c1sccc1C (configuration not stated) | 81.5* | 0.3 | 74.4* | 0.2
COc1cccc(N(C(=O)c2cccs2)c2nc3ccccc3s2)c1 | 20.7 | 1 | 4.7 | 0.8
CC1=C(C(N)=O)C(c2ccncc2)n2nc(-c3ccccc3Cl)nc2N1 (configuration not stated) | 6.2 | 0.8 | 22.1 | 0.9
CC1Cn2c(nc3c2c(=O)[nH]c(=O)n3C)O1 (configuration not stated) | 25.1 | 1 | 4.1 | 0.7
SMILES | CYP2C9 inhib | CYP2C19 activ | CYP2C19 inh | CYP2C9 activ
CN(C)/C=N/c1c(C#N)cnn1-c1ncnc2sc(-c3ccccc3)cc12 | 91.7* | 0.1 | 86.7* | 0.1
Cc1cc([N+](=O)[O-])ccc1NC(=S)NC(=O)Cc1ccccc1 | 3.6 | 0.8 | 16.8 | 1
Cc1cccc(N2CCN(C(=O)C(C)C)CC2)c1C | 17.3 | 0.8 | 18.4 | 0.8
Cc1ccc(-c2noc(CSc3nnc(Cc4cccs4)n3-c3ccccc3)n2)cc1 | 49.0 | 0.3 | 71.6* | 0.5
CCOC(=O)C1CCN(C(=O)CNS(=O)(=O)c2ccc(Br)s2)CC1 | 18.7 | 0.9 | 5.8 | 0.8
COC(=O)c1ccc(NC(=O)CCS(=O)(=O)c2ccc(Br)s2)cc1 | 60.6* | 0.8 | 20.9 | 0.4
CCOC(=O)N1CCN(C(=O)c2ccc3c(=O)n(CCC4=CCCCC4)c(=S)[nH]c3c2)CC1 | -0.1 | 1 | 4.5 | 1
CC1(C)NC(=O)N(CC(O)COc2cccc(F)c2)C1=O (configuration not stated) | 44.7 | 0.3 | 69.1* | 0.6
Cn1c(=O)[nH]c(=O)c2c1nc(NCCCO)n2CCCc1ccccc1 | 9.9 | 0.9 | 10.5 | 0.9
COc1ccc(OC)c(CNC(=O)CCNC(=O)Cn2ccc3ccccc3c2=O)c1 | -4.2 | 0.9 | 6.3 | 1
